91 molecules from PubChem BioAssay AID463173 (ICCB-Longwood Screening Facility, Harvard Medical School, 2010) can be followed below.

The structures appear in SMILES notation. About 1,700 (3.3%) of roughly 52,000 compounds were called active. The list comes from a sample in which actives are over-represented; it also holds similar structures and randomly drawn compounds. Values without a mark were called inactive. No stated cut-off is given here; in the data, active means survival mostly below about 52% (no sharp cut-off); inactive means mostly above about 56%.

For this assay, the system named is Wild type. Description: growth inhibition of S. aureus wild type versus tarO mutant, primary screen, teichoic acid synthesis inhibitors, RN4220, OD600 (AID 463173). As to conditions: S. aureus RN4220 wild type/DeltatarO growth, OD600, 18 h, hits give low values, screened at 18.75 µg/mL (by protocol).
Turning to `c1ccc2c(c1)ncn2-c1ncnc2sc3c(c12)CCCC3`, the survival was 107%.
Next, `Cc1ccc(N2CCN(S(=O)(=O)c3ccc4[nH]c5c(c4c3)CCCCC5)CC2)c(C)c1`: 135%; `O=C(NCCc1ccccc1)C1COc2ccccc2C1` (stereo unspecified): 10% (active); `CC(=O)c1ccc(C(=O)N(Cc2cccnc2)c2nc3c(Cl)cccc3s2)cc1`: 119%.
With `COc1cc(C2CC(=O)N(Cc3ccc(F)cc3)c3ccccc3S2)cc(OC)c1OC` (stereo unspecified) the figure was 72%; with `CCc1ccc2ncc3c(-c4ccccc4)nn(-c4ccccc4)c3c2c1`, 7% (active).
Take `O=C(COc1ccc(Cl)cc1)OCc1cc(=O)n2nc(-c3cccs3)sc2n1`: the survival was -6% (active).
Take `COc1cc(Cn2c(=O)sc3ccccc32)ccc1OC(C)C`: the survival was 41%.
Take `CCCCc1nn2c(=O)cc(COC(=O)c3cccc(NC(=O)c4cccc(Cl)c4)c3)nc2s1`: the survival was 85%.
Next, `CCOc1cc(C(=O)Nc2ccc(-c3nnc4n3CCCCC4)cc2)cc(OCC)c1OCC`: 88%; `Cc1ccc(Nc2sc(C(=O)c3ccccc3)c(N)c2C(=O)NC(C)C)cc1`: 78%; `CCOc1ccc(Nc2ncnc3c2cnn3-c2ccc(F)cc2)cc1`: 60%.
Next, `Cc1nn2c(-c3cccc(NC(=O)c4ccc(Cl)cc4)c3)nnc2c2ccccc12`: 113%; `C#CCN1C(=O)C(O)(CC(=O)c2ccc(OC)c(OC)c2)c2cc(Br)ccc21` (stereo unspecified): 111%; `CCc1ccc(NC(=O)CSc2nc3c([nH]c4ccccc43)c(=O)n2-c2ccc(C)cc2)cc1`: 159%.
With `CC1CCN(S(=O)(=O)c2ccc3nc(NCc4ccccc4)ccc3c2)CC1` the figure was 131%; with `CCn1ccc2c(OCC(=O)Nc3ccccc3C(F)(F)F)cccc2c1=O`, 80%; with `COc1ccc(-c2cn3cccnc3n2)cc1NC(=O)c1ccccc1C(F)(F)F`, 69%.
For the molecule `Cc1ccc(NC(=O)c2cccc(NC(=O)N3CCSc4ncccc43)c2)cc1F`, the survival is 92%.
Next, `CC(C)(C)C(=O)Nc1nnc2n1CCS2`: 77%; `CCS(=O)(=O)Nc1ccc(-c2cn3ccsc3n2)cc1`: -1% (active).
As to `Cc1ccc(-c2nc(C)c(CCNC(=O)C(=O)Nc3ccc(C)c(Cl)c3)s2)cc1`, the survival is 76%.
With `COc1cccc(N2CCN(C(=O)CCCn3c(=O)[nH]c4ccc(Br)cc4c3=O)CC2)c1` the figure was 53%; with `CCc1ccc(-n2nc(C)c3c(C(=O)Nc4cc(OC)cc(OC)c4)cc(C)nc32)cc1`, 66%.
Next, `COc1ccccc1CNC(=O)c1cccn1-c1nnc(N2CCCC2)s1`: 81%; `Cc1cccc(N2C(=O)C(CC(=O)Nc3cccc(F)c3)N(Cc3cccs3)C2=O)c1` (stereo unspecified): 0% (active); `CCOC(=O)c1c(NC(=O)c2ccc(C)cc2)sc2c1CCCCC2`: -1% (active).
Turning to `CC(C)c1ccc(NC(c2nnc(-c3ccccc3)o2)c2ccc(F)cc2Cl)cc1` (stereo unspecified), the survival is 69%.
For the molecule `CCOc1cc(CNCCSc2nnnn2C)ccc1OCc1ccc(Cl)cc1Cl`, the survival is -5% (active).
Next, `CCOc1ccc(CCNC(c2cccc(Cl)c2)c2nnc(-c3ccccc3)o2)cc1OCC` (stereo unspecified): 89%; `O=C(Nn1c(Cc2ccccc2)nc2ccccc2c1=O)c1ccco1`: 107%.
For `CC(=O)N1c2c(cc(Br)cc2S(=O)(=O)N2CCN(c3ccccc3)CC2)CC1C` (stereo unspecified), the survival is 98%.
Next, `COc1ccc(OC)c(NC(=O)c2cc3c(=O)oc4ccccc4c3s2)c1`: 103%; `Cc1ccccc1C(=O)Nc1c(C)nc2ccccn2c1=O`: 10% (active); `CCCCN(CC)CCCNC(=O)c1c(C)oc2ncnc(N3CCOCC3)c12`: 14% (active).
Regarding `CC(C)OCCCn1c(SCc2ccccc2C#N)nc2c(sc3ccccc32)c1=O`, the survival is 76%.
Next, `Cc1cccc(-n2c(SCC(=O)Nc3ccccc3C)nc3c(oc4ccccc43)c2=O)c1`: 86%; `Cc1cccc(N2CCN(C(c3ccc(F)cc3)c3nnc(-c4ccccc4)o3)CC2)c1C` (stereo unspecified): 28%.
For `O=C(Nc1ccc(Cl)cc1)C1CCN(S(=O)(=O)c2ccc(Br)s2)CC1`, the survival is 60%.
With `CC1=CC(C)(C)N(CC(=O)c2ccccc2)c2ccc(C)cc21` the figure was 109%.
Next, `COC(=O)c1c(NC(=O)COc2c(C)cccc2C)sc2c1CCCC2`: 6% (active); `CCOc1ccccc1C(=O)N1CCc2cc(OC)c(OC)cc2C1COc1ccc2c(C)cc(=O)oc2c1` (stereo unspecified): 76%.
With `Nc1cc(=O)nc(SCC(=O)Nc2ccccc2)n1CCc1ccccc1` the figure was 69%; with `Cc1ccc(C(=O)Nc2ccccc2)cc1S(=O)(=O)Nc1ccc(Br)cc1`, 7% (active).
As for `CSc1ccccc1-c1nnc(NC(=O)c2ccc3c(c2)OCCO3)o1`, the survival is 123%.
With `COc1ccc(NC(=O)C2CCCN(S(=O)(=O)c3c(C)[nH]c(=O)[nH]c3=O)C2)cc1OC` (stereo unspecified) the figure was 130%.
For `CCOc1ccc(N2C(=O)c3n[nH]c(-c4cccs4)c3C2c2cccc(F)c2)cc1` (stereo unspecified), the survival is 60%.
For the molecule `Cc1ccc(-c2cnc(NCc3ccc(C(F)(F)F)cc3)n2C)cc1`, the survival is -13% (active).
With `CCOc1ccc(NC(=O)Cn2c(=O)oc3cc(S(=O)(=O)NC4CCCC4)ccc32)cc1` the figure was 81%; with `CCOC(=O)c1cnc2c(C)cc(C)cc2c1Nc1ccc(N2CCOCC2)cc1`, 15%.
On to `COc1ccc(Cl)cc1NC(=O)c1cc2c(s1)-c1ccccc1OC2`, for which the survival was 80%.
With `Cc1ccc(NS(=O)(=O)c2c(C(=O)N3CCC(C)CC3)c(C)n(C)c2C)cc1Cl` the figure was 131%.
With `CCC(=O)C1=C(c2ccc(F)cc2)N(C(=O)CC)n2c(nnc2-c2ccc(OC)cc2)S1` the figure was 53%; with `C/C(=N\NC(N)N)C1CCCCCCCCCCC1`, -1% (active).
Next, `Cc1cn2c(=O)cc(COC(=O)c3cccc(NC(=O)COc4ccccc4Cl)c3)nc2s1`: 124%.
For `CCN1CCOC(=O)C1CC(=O)Nc1ccc(Br)cc1` (stereo unspecified), the survival is 38%.
Next, `Cc1cccc(-c2cc3nc(-c4ccccc4)cc(=O)n3[nH]2)c1`: 93%; `N/C(=N\OC(=O)c1ccccc1)c1cccnc1`: 109%; `CCOC(=O)c1ccccc1NC(=O)C(=O)Nc1ccc2nc3n(c(=O)c2c1)CCCCC3`: 123%.
Take `NC(=O)C1CCN(C(=O)c2ccc3c(c2)N(Cc2cccc(Cl)c2)C(=O)c2ccccc2S3(=O)=O)CC1`: the survival is 69%.
Next, `CCC(=O)N1CCc2cc(Br)cc(S(=O)(=O)CCC(=O)NCCc3cccc(C)c3)c21`: 45%; `Cn1nnc2c(N3CCN(c4ccccc4)CC3)ncnc21`: 88%.
Next, `COc1ccc(S(=O)(=O)N(Cc2ccccc2)Cc2nc3ccccc3c(=O)[nH]2)cc1`: 113%; `COc1ccc(CCC(=O)NCc2nc3cccnc3n2Cc2cccc(OC)c2)cc1`: 73%.
With `CCCC(=O)N1CCN(c2nc3c(OC)ccc(C)c3s2)CC1` the figure was 14% (active); with `O=C(Nc1ccc(F)c(Cl)c1)C1CCN(S(=O)(=O)c2ccc3c(c2)CCCN3C(=O)C2CCC2)CC1`, 67%.
For `CCCCC1CCC(CCCC(C)CCC(=O)O)CC1` (stereo unspecified), the survival is -5% (active).
Next, `COCCCNc1cc(C)nc2ccccc12`: 121%; `COC(=O)c1ccc(Cn2c(=O)cc(C)c3c(C)nn(C)c32)cc1`: 53%.
For `COc1ccc(Nc2cc(C(=O)NCc3ccccc3)c3ccccc3n2)cc1`, the survival was 112%.
Next, `CCOc1cc(CNC(=O)c2ccc(Cn3c(=O)c4cccn4c4cccnc43)cc2)ccc1OC`: 86%; `COc1cc(C2NC(=O)NC(C)=C2C(=O)Nc2cc(C)cc(C)c2)ccc1O` (stereo unspecified): 69%; `Oc1c(C(c2ccccc2)N2CCC3(CC2)OCCO3)sc2nc(-c3ccco3)nn12` (stereo unspecified): 73%.
With `CC(C)(C)OC(=O)N1CCC(c2c(C(=O)N3CCN(c4ccccn4)CC3)cnn2-c2ccccc2Cl)CC1` the figure was 53%; with `COc1cc(C2c3c(-c4ccccc4O)n[nH]c3C(=O)N2Cc2ccco2)ccc1OCC(C)C` (stereo unspecified), 43%; with `Clc1ncnc2sc3c(c12)CCCC3`, 108%.
With `Cc1cc(C)cc(Nc2cc(C(=O)NCCCN(Cc3ccccc3)C(C)C)c3ccccc3n2)c1` the figure was -6% (active).
For `Cc1cc(C)nc(NS(=O)(=O)c2ccc(NC(=O)c3nc(SC(C)C)ncc3Cl)cc2)n1`, the survival is 79%.
Next, `Cc1ccc(Sc2c(C)nn(C(=O)c3ccc(Br)cc3)c2C)cc1`: 13% (active).
With `OCCNc1nc2ccccc2n1CCOc1ccccc1` the figure was 115%.
With `CCOCCn1ccc2c(OCC(=O)Nc3cccc([N+](=O)[O-])c3)cccc2c1=O` the figure was 128%; with `COc1ccc2c(c1)c(CC(=O)Nc1ccc(C(C)=O)cc1)c(C)n2C(=O)c1ccc(Cl)cc1`, 71%.
Regarding `COC(=O)c1cc2sc(C)cc2n1Cc1ccccc1`, the survival was 83%.
With `COc1ccc(OC)c(NC(=O)Cc2c(C(=O)O)n(C)c3ccc(C)cc23)c1` the figure was 88%.
Next, `Nc1n[nH]c(N)c1N=Nc1ccc(Cl)cc1`: 107%; `CCNC(=O)c1ccc(CSc2nc3cccnc3n2Cc2ccc(OC)cc2)cc1`: -3% (active).
`O=C(NC1CCCCC1)c1cc2c(Cl)nc3ccccc3c2s1`: the survival is 77%.
Next, `Cc1nn(-c2nc(-c3ccccc3)cc(C(F)(F)F)n2)c(C)c1Cl`: -3% (active); `Cc1ccc(NC(=O)C(Cc2ccccc2)n2cccc2)cc1C` (stereo unspecified): 13% (active); `Cc1ccc(NC(=O)Cn2ccn(-c3ccc(F)c(F)c3)c(=O)c2=O)cc1C`: 78%.
On to `Cc1ccc(CNC(=O)CN2CCN(Cc3ccc(F)cc3Cl)C2=O)cc1`, for which the survival was 81%.
